This is an account of results in PubChem BioAssay (EPA / NIEHS).

A word on the AC50: it is the concentration giving half of the maximal activity seen.

Structures are written as SMILES. Values joined by “and” are separate entries in the source; they are usually repeats but may differ in a detail not shown here. Equal entries are not always repeated. Results filed as inconclusive are left out. Some structures have more than one record in an assay (separate samples or runs), and their calls can disagree. Active and inactive are the calls of the source. The calls were made as follows, unless noted: active = hit-call score of the fitted dose curve at least 0.9, where 1 is the maximum; inactive = score below 0.9.

In assay [1] the target is human RAR-related Orphan Receptor gamma (RORg), RORC (gene 6097) (UniProt P51449). The experiment in a line: ATG_RORg_TRANS: Attagene TRANS-FACTORIAL HepG2 Assay for human RAR-related Orphan Receptor gamma (RORg) (AID 2283011; active = hit-call score of the fitted dose curve at least 0.9, where 1 is the maximum). The method, boiled down: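 Activity is scored as increase in GAL4-UAS reporter mRNA over DMSO, detected by fluorescent RT-PCR and capillary electrophoresis in HepG2 cells transiently expressing a RORg-Gal4 chimera, 24 h after dosing.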
Chain of human RAR-related Orphan Receptor gamma (RORg), RORC (gene 6097) (P51449 whole entry, looked up, the tested form may be a part): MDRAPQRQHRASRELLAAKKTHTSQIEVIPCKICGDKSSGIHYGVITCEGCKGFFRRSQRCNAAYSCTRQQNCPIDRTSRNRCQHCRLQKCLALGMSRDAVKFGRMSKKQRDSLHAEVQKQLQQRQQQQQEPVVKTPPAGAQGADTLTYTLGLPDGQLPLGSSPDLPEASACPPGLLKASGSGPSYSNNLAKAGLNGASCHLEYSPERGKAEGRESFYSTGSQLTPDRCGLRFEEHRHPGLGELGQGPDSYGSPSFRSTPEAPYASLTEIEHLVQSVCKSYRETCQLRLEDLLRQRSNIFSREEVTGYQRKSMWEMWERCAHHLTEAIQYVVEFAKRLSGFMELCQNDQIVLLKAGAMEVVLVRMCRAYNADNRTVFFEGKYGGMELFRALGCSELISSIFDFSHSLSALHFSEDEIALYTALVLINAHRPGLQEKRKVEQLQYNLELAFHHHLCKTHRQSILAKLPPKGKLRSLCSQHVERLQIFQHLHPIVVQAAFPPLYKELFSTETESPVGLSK

Read-out in assay [2]: E-selectin (Homo sapiens) (UniProt P16581)
The experiment in a line: BSK_3C_Eselectin: BioMAP Diversity Plus: 3C Assay for Eselectin Biomarker Activity (AID 2283015).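 As to outcome: cell surface E-selectin protein quantified by ELISA 24 h after dosing.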 The following applies: primary human endothelial cells (HUVEC); actives raise or lower the signal. The method, boiled down: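 Human vascular endothelium from umbilical vein is exposed to test chemicals for 24 h. E-selectin levels are read by ELISA and compared with DMSO controls.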

Read-out in assay [3]: Interleukin-1 alpha (IL1a), IL1A (gene 3552)
The assay is described as follows: BSK_BE3C_IL1a: BioMAP Diversity Plus: BE3C Assay for Interleukin-1 alpha (IL1a) Biomarker Activity (AID 2283016). The following applies: primary human bronchial epithelial cells; actives raise or lower the signal. The method, boiled down: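 Human primary bronchial epithelial cells, 24 h chemical exposure; IL-1a quantified by ELISA, fitted bidirectionally against DMSO. Cytotoxicity assessed in parallel by SRB total-protein staining at the time of measurement.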

Read-out in assay [4]: Monocyte Chemoattractant Protein-1 (MCP1), CCL2 (gene 6347)
The assay is described as follows: BSK_4H_MCP1: BioMAP Diversity Plus: 4H Assay for Monocyte Chemoattractant Protein-1 (MCP1) Biomarker Activity (AID 2283018). The following applies: primary human endothelial cells (HUVEC); actives raise or lower the signal. The procedure, abridged:
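Human umbilical vein endothelial cells (4H system) exposed to chemicals for 24 h in 96-well format. MCP-1 measured by ELISA; bidirectional fitting against DMSO, with SRB total-protein staining in parallel cultures for cytotoxicity.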

Read-out in assay [5]: Human Leukocyte Antigen - DR isotype (HLADR), HLA-DRA (gene 3122)
The experiment in a line: BSK_3C_HLADR: BioMAP Diversity Plus: 3C Assay for Human Leukocyte Antigen - DR isotype (HLADR) Biomarker Activity (AID 2283019).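 As to outcome: ELISA of cell-surface HLA-DR on HUVEC 24 h after dosing.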 Particulars: primary human endothelial cells (HUVEC); actives raise or lower the signal. The procedure, abridged: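 Endothelial cells from human umbilical vein are treated with test chemical; after 24 h, HLA-DR levels are measured by ELISA. Data are fitted in both directions using DMSO as the baseline.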

For assay [6], the target named is human Retinoid X Receptor beta (RXRb), RXRB (gene 6257) (UniProt P28702). The experiment in a line: ATG_RXRb_TRANS: Attagene TRANS-FACTORIAL HepG2 Assay for human Retinoid X Receptor beta (RXRb) (AID 2283013; active = hit-call score of the fitted dose curve at least 0.9, where 1 is the maximum). The method, boiled down: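 HepG2 cells were transiently transfected with multiplexed GAL4-UAS reporters and a chimeric RXRb-Gal4 construct, then exposed for 24 h. Reporter mRNA was quantified by RT-PCR, FAM labeling, HpaI digestion and capillary electrophoresis; gain of signal was scored against DMSO.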
Chain of human Retinoid X Receptor beta (RXRb), RXRB (gene 6257) (P28702 whole entry, looked up, the tested form may be a part): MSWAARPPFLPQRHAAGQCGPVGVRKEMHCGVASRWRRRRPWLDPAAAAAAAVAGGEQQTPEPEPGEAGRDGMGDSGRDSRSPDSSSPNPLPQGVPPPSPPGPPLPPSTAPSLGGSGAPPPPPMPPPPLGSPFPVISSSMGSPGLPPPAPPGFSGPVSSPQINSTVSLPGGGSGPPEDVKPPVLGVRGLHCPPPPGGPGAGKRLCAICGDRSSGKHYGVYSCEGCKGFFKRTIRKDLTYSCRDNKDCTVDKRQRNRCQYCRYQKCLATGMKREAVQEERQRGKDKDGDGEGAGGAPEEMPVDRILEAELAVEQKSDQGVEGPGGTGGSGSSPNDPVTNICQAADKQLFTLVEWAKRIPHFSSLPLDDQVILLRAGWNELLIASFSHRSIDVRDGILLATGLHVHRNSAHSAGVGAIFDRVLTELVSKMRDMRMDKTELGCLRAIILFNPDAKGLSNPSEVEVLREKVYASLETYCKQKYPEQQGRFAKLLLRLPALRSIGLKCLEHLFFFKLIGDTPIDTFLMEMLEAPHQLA

Read-out in assay [7]: Monocyte Chemoattractant Protein-1 (MCP1), CCL2 (gene 6347)
The experiment in a line: BSK_3C_MCP1: BioMAP Diversity Plus: 3C Assay for Monocyte Chemoattractant Protein-1 (MCP1) Biomarker Activity (AID 2283017). The following applies: primary human endothelial cells (HUVEC); actives raise or lower the signal. The procedure, abridged: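 Endothelial cells from human umbilical vein are dosed with chemical, cultured 24 h, then assayed for MCP-1 by ELISA; both increases and decreases are modelled against DMSO controls.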

Assay [8] concerns the target Retinoic acid receptor RXR-alpha (Homo sapiens) (UniProt P19793). The assay is described as follows: ATG_RXRa_TRANS: Attagene TRANS-FACTORIAL HepG2 Assay for human Retinoid X Receptor alpha (RXRa) (AID 2283012; active = hit-call score of the fitted dose curve at least 0.9, where 1 is the maximum). The method, boiled down:
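HepG2 cells transiently transfected with GAL4-UAS reporter units and chimeric RXRa-Gal4 protein, treated 24 h. Reporter mRNA measured by RT-PCR, fluorescent labelling, HpaI digestion and capillary electrophoresis. Induction fitted against DMSO.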

The target in assay [9] is human Thyroid Receptor alpha (THRa1), THRA (gene 7067) (UniProt P10827). The assay is described as follows: ATG_THRa1_TRANS: Attagene TRANS-FACTORIAL HepG2 Assay for human Thyroid Receptor alpha (THRa1) (AID 2283014; active = hit-call score of the fitted dose curve at least 0.9, where 1 is the maximum). The procedure, abridged: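 First, HepG2 cells receive multiple GAL4-UAS reporter units and the chimeric receptor. They are then dosed for 24 h, after which RNA is reverse-transcribed, amplified, labelled, HpaI-cut and sized by capillary electrophoresis; gain relative to DMSO is scored.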
Chain of human Thyroid Receptor alpha (THRa1), THRA (gene 7067) (P10827 whole entry, looked up, the tested form may be a part): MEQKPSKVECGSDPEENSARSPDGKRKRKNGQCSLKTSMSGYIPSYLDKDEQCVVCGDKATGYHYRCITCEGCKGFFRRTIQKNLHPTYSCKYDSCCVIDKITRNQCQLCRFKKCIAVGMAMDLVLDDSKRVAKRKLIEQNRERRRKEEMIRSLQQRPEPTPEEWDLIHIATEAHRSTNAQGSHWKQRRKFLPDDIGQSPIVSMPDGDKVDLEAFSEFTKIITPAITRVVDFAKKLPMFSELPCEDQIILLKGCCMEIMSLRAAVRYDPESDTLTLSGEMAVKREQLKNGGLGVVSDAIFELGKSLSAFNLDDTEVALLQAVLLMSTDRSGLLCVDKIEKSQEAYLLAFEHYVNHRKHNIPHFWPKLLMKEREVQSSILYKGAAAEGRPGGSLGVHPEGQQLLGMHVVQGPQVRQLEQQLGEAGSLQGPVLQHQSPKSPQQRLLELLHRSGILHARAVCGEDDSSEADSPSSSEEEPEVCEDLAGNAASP

Chain of Retinoic acid receptor RXR-alpha (Homo sapiens) (P19793 whole entry, looked up, the tested form may be a part): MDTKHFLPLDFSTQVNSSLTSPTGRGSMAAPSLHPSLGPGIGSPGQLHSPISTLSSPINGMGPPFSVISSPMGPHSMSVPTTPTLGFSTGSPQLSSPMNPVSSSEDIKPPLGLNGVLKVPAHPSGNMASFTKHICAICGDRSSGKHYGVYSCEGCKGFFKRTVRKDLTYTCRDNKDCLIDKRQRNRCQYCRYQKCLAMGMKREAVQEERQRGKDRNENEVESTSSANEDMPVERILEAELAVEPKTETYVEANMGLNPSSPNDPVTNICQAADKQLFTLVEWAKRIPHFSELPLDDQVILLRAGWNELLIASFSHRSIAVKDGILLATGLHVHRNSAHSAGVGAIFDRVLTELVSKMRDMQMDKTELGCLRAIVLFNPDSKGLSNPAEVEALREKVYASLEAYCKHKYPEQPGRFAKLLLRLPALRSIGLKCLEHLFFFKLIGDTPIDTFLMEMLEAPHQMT
Chain of E-selectin (Homo sapiens) (P16581 whole entry, looked up): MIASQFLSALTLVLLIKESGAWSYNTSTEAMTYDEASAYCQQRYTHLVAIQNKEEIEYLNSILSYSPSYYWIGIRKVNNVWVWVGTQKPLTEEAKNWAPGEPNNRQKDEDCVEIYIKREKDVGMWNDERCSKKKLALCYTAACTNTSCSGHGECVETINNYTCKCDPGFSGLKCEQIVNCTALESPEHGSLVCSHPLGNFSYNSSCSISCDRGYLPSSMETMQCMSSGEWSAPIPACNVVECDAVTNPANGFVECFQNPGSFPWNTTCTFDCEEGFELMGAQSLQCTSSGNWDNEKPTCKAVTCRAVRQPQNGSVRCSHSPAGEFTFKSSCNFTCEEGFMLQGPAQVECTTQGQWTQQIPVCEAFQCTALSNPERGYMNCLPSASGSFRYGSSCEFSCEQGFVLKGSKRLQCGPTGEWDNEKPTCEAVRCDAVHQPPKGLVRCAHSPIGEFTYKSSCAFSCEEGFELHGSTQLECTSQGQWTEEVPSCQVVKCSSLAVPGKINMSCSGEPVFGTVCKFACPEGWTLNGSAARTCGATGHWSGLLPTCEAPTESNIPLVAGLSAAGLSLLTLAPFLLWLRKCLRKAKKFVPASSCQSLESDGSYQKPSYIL

On to `OCC(F)(F)C(F)(F)C(F)(F)C(F)(F)C(F)(F)C(F)F`, for which the result in [1], in assay [2], in assay [3], in assay [4] and in [5] was inactive.

For the compound `FC(F)(F)C(F)(F)C(F)(F)C(F)(F)C(F)(F)C(F)(F)C(F)(F)I`, the compound was called inactive in [1], in [6], in [2], in [3], in assay [7] and in [4]. The result in assay [5] was inactive.

In the case of `c1ccc(B(c2ccccc2)c2ccccc2)cc1`, the compound was called inactive in [8] and in assay [9]. Also, the half-maximal activity concentration (AC50) in assay [6] was 100 µM (active).

With `CC(CCl)OP(=O)(OC(C)CCl)OC(C)CCl` (stereo not given), the call in assay [8], in assay [6], in assay [2], in [3], in [4] and in assay [5] was inactive.

With `FC(F)(F)C(F)(F)C(F)(F)C(F)(F)C(F)(F)C(F)(F)C(F)(F)Br`, the compound was classed as inactive in assay [8], in assay [9], in assay [2], in assay [3], in [4] and in assay [5].

As for `FC(F)(Br)C(F)(F)C(F)(F)C(F)(F)C(F)(F)C(F)(F)Br`, the call in [8], in assay [2], in assay [3], in assay [7], in assay [4] and in assay [5] was inactive.

In the case of `FC1CC(F)(F)C(F)(F)C1(F)F` (stereo not given), the compound was called inactive in assay [1], in assay [9], in assay [2], in assay [3], in assay [7] and in [4]. Besides, in [5], the result was inactive.

Take `FC(F)(F)C(F)(F)C(F)(F)N(C(F)(F)C(F)(F)C(F)(F)F)C(F)(F)C(F)(F)C(F)(F)F`: the call in assay [9], in assay [2], in assay [3], in assay [4] and in assay [5] was inactive.

Regarding `FC(F)(F)C(F)(F)C(F)(F)C(F)(F)C(F)(F)C(F)(F)CCS`, the compound was called inactive in assay [1], in assay [8], in assay [9], in assay [2], in assay [3] and in assay [4]. The outcome in assay [5] was inactive.

On to `CO[Si](OC)(c1ccccc1)c1ccccc1`, for which the outcome in [8], in [6] and in assay [3] was inactive. Moreover, the AC50 in assay [2] is 31 µM (active); in assay [7], 32 µM (active); in [4] it was 0.148 µM (active); in [5], 32.5 µM (active).

Turning to `FC(F)(F)C(F)(F)C(F)(F)C(F)(F)C(F)(F)C(F)(F)C(F)(F)C(F)(F)CCS`, the outcome in assay [8], in [9], in assay [2], in assay [3], in [4] and in [5] was inactive.

Regarding `COC(=O)CCC(F)(F)C(F)(F)C(F)(F)C(F)(F)F`, the result in assay [9], in assay [2], in [3], in [4] and in assay [5] was inactive.

`FC(F)(F)C(F)(F)CNCC(F)(F)C(F)(F)F`: the call in assay [8], in assay [6], in assay [9], in assay [2], in assay [3] and in [4] was inactive. The outcome in [5] was inactive.

As for `O[Si](c1ccccc1)(c1ccccc1)c1ccccc1`, the outcome in [8], in assay [6], in [9] and in [3] was inactive. Moreover, the AC50 in [2] is 6.83 µM (active); in [7], 37.6 µM (active); in [4], 11.9 µM (active); in [5], 30.6 µM (active).

For `O=C(Cl)C(F)(F)C(F)(F)C(F)(F)C(F)(F)C(F)(F)C(F)(F)C(F)(F)C(F)(F)F`, the outcome in assay [8], in assay [2] and in assay [4] was inactive. In addition, the half-maximal activity concentration (AC50) in assay [6] is 25.7 µM (active); in assay [3], 46.4 µM (active) and 46.3 µM (active) and 55 µM (active); in [4] it was 5.95 µM (active); in [5], 49.4 µM (active) and 51.1 µM (active) and 52.5 µM (active).

As for `C=CC(=O)OCC(F)(F)C(F)(F)C(F)(F)C(F)(F)COC(=O)C=C`, the compound was classed as inactive in assay [1], in [8] and in assay [9]. Also, the AC50 in [2] was 35.8 µM (active) and 38.1 µM (active); in assay [3], 20.2 µM (active) and 25.4 µM (active); in [4] it was 49.4 µM (active) and 49 µM (active); in [5] it was 17.2 µM (active) and 18.1 µM (active).

Regarding `OCC(F)(F)C(F)(F)C(F)(F)C(F)(F)C(F)(F)C(F)(F)F`, the compound was called inactive in [1], in assay [9], in assay [2], in assay [3], in assay [4] and in assay [5].
